From PubChem BioAssay (NCATS)
Inconclusive results are not listed. Unmarked numbers belong to inactive results.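 How the source made its calls: active means compounds whose dose-response curve shows a full or clear partial loss of cell viability, called from curve shape rather than a numeric limit; inconclusive means weak partial curves or an effect only at the top dose; inactive means no dose-dependent loss of viability.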

Test: Cell Viability - Hek293 (AID 427);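 further: cells exposed to compound for 40 hours at 37 °C before reading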
Conditions: qHTS
In short: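 AC50 values derive from Hill-modelled concentration-response of ATP-based luminescence, normalized between DMSO-only and 100 uM tamoxifen controls. Cells were exposed in complete culture medium for 40 hr at 37 °C before detection.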
Potency means the concentration at half of the fitted maximal effect.

With `CCCCCCc1ccc(-c2ccc(C#N)cc2)cc1` as the compound, how does the Potency read?
The Potency was over 92 µM.

For `Nc1cnn([C@@H]2O[C@H](CO)[C@@H](O)[C@H]2O)c(=O)n1`, which Potency is on record?
The Potency was over 92 µM.

Which Potency does the source give for `C/C(Cl)=C/CCl` here?
Its Potency is over 92 µM.

Which Potency does the source give for `CCCCNCC` here?
The Potency was over 92 µM.

For `O=c1[nH]ncc2ccccc12`, which Potency is on record?
The Potency was over 92 µM.

With `c1ccc(COCc2ccccc2)cc1` as the compound, how does the Potency read?
The Potency was over 92 µM.

Which Potency does the source give for `c1ccc2c(c1)ccc1ccccc12` here?
Its Potency is over 92 µM.

For `Nc1ccc(N=Nc2ccccc2)c(N)c1`, which Potency is on record?
The Potency was over 92 µM.

For `Cc1ccc(C(=O)O)cc1[N+](=O)[O-]`, which Potency is on record?
The Potency was over 92 µM.

For `COc1ccc([N+](=O)[O-])cc1N`, which Potency is on record?
Its Potency is over 92 µM.

With `OCC(CO)(CBr)CBr` as the compound, how does the Potency read?
Its Potency is over 92 µM.

For `c1c[nH]cn1`, which Potency is on record?
The Potency was over 92 µM.

Which Potency does the source give for `c1ccc(SCCSc2ccccc2)cc1` here?
Its Potency is over 92 µM.

For `O=C(O)/C=C/c1ccc(/C=C/C(=O)O)cc1`, which Potency is on record?
Its Potency is over 92 µM.

With `CCCCOC(=O)COc1ccc(Cl)cc1Cl` as the compound, how does the Potency read?
The Potency was over 92 µM.

For `CC(=O)Nc1cccc(C)c1`, which Potency is on record?
The Potency was over 92 µM.

For `CCC(Cl)CC(Cl)C(Cl)C(Cl)C(Cl)C(C)Cl` (stereo unspecified), which Potency is on record?
Its Potency is over 92 µM.

With `COc1ccc(C)cc1N` as the compound, how does the Potency read?
The Potency was over 92 µM.

For `COc1cc(-c2ccc(N=C=O)c(OC)c2)ccc1N=C=O`, which Potency is on record?
The Potency was over 92 µM.

For `CCOC(=O)C1OC1c1ccccc1` (stereo unspecified), which Potency is on record?
Its Potency is over 92 µM.

For `COc1ccc(C(=O)Nc2ccccc2)cc1[N+](=O)[O-]`, which Potency is on record?
Its Potency is over 92 µM.
